Assay in all cases: PBM; 200 nM protein, PBS
Holding throughout (conditions): dsDNA, one strand shown

Test [1] addresses HESX1 (Homo sapiens, UniProt Q9UBX0 95-180, R165K).
Test [2] concerns the target HESX1 (Homo sapiens, UniProt Q9UBX0 95-180).
For test [3], the target named is HESX1 (Homo sapiens, UniProt Q9UBX0 95-180, P111T).
The target in test [4] is PRRX1 (Homo sapiens, UniProt P54821 80-166).
Test [5] has as its target HOXB4 (Homo sapiens, UniProt P17483 148-234).
Test [6] addresses SHOX (Homo sapiens, UniProt O15266 103-189).
Another test concerns the target HOXB9 (Homo sapiens, UniProt P17482 171-250, T197M).
Test [7] has as its target ALX4 (Homo sapiens, UniProt Q9H161 200-286).
In test [8] the target is T1, PAX4 (Homo sapiens, UniProt O43316 9-242, R200K).
T1 sequence: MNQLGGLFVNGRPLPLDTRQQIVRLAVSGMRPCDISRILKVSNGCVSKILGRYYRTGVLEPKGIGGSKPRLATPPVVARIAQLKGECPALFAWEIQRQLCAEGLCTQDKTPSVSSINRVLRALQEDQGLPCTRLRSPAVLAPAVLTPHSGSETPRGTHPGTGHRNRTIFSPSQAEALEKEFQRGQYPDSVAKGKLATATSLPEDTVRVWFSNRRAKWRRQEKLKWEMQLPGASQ

Test [9] addresses PRRX1 (Homo sapiens, UniProt P54821 80-166, F113S).
In test [10] the target is T2, PAX4 (Homo sapiens, UniProt O43316 9-242).
T2 sequence: T1 sequence with K192R

The target in test [11] is ALX4 (Homo sapiens, UniProt Q9H161 200-286, Q225E).
Sequence of ALX4 (Homo sapiens, UniProt Q9H161 200-286, Q225E) (Q9H161 200-286 Q225E): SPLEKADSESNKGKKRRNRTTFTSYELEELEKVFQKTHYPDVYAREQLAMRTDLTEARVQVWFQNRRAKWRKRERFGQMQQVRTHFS
In test [12] the target is HOXB4 (Homo sapiens, UniProt P17483 148-234, V174I).
Sequence of HOXB4 (Homo sapiens, UniProt P17483 148-234, V174I) (P17483 148-234 V174I): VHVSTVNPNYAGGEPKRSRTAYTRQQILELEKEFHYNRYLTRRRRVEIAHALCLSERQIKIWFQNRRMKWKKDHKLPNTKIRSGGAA
For test [13], the target named is ALX1 (Homo sapiens, UniProt Q15699 118-204, L144V).
Sequence of ALX1 (Homo sapiens, UniProt Q15699 118-204, L144V) (Q15699 118-204 L144V): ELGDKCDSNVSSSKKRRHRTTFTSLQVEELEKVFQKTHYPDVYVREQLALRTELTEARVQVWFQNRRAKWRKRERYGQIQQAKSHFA
Test [14] deals with ALX3 (Homo sapiens, UniProt O95076 139-225, N203Q).
Sequence of ALX3 (Homo sapiens, UniProt O95076 139-225, N203Q) (O95076 139-225 N203Q): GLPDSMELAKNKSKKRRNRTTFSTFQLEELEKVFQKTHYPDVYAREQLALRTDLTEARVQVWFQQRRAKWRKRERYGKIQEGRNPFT
Test [15] has as its target T3, PAX4 (Homo sapiens, UniProt O43316 9-242, R200Q).
T3 sequence: T1 sequence with K192Q

In test [16] the target is SHOX (Homo sapiens, UniProt O15266 103-189, R173C).
Sequence of SHOX (Homo sapiens, UniProt O15266 103-189, R173C) (O15266 103-189 R173C): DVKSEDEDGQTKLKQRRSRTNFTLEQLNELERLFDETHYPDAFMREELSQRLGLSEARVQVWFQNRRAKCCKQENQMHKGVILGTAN
The target in test [17] is ALX1 (Homo sapiens, UniProt Q15699 118-204, L144R).
Sequence of ALX1 (Homo sapiens, UniProt Q15699 118-204, L144R) (Q15699 118-204 L144R): as the sequence (Q15699 118-204 L144V) above, with V27R counted along it
The target in test [18] is T4, PAX4 (Homo sapiens, UniProt O43316 9-242, F177V).
T4 sequence: T1 sequence with F169V, K192R

Test [19] has as its target ALX3 (Homo sapiens, UniProt O95076 139-225).
Test [20] addresses T5, PAX4 (Homo sapiens, UniProt O43316 9-242, F177Y).
T5 sequence: T1 sequence with F169Y, K192R

Test [21] has as its target PROP1 (Homo sapiens, UniProt O75360 56-141).
In test [22] the target is PROP1 (Homo sapiens, UniProt O75360 56-141, R99H).
Sequence of PROP1 (Homo sapiens, UniProt O75360 56-141, R99H) (O75360 56-141 R99H): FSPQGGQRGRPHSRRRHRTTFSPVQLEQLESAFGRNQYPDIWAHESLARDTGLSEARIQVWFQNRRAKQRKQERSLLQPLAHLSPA
Test [23] concerns the target VAX1 (Homo sapiens, UniProt Q5SQQ9 86-172).
The target in test [24] is ALX3 (Homo sapiens, UniProt O95076 139-225, L168Q).
Sequence of ALX3 (Homo sapiens, UniProt O95076 139-225, L168Q) (O95076 139-225 L168Q): as the sequence (O95076 139-225 N203Q) above, with L30Q, Q65N counted along it
In test [25] the target is ALX3 (Homo sapiens, UniProt O95076 139-225, L168V).
Sequence of ALX3 (Homo sapiens, UniProt O95076 139-225, L168V) (O95076 139-225 L168V): as the sequence (O95076 139-225 N203Q) above, with L30V, Q65N counted along it
In test [26] the target is PROP1 (Homo sapiens, UniProt O75360 56-141, F88S).
Sequence of PROP1 (Homo sapiens, UniProt O75360 56-141, F88S) (O75360 56-141 F88S): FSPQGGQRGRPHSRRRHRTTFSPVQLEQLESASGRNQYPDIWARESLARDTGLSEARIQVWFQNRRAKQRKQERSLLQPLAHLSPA
Test [27] addresses VAX1 (Homo sapiens, UniProt Q5SQQ9 86-172, T142I).
For test [28], the target named is T6, PAX4 (Homo sapiens, UniProt O43316 9-242, R227W).
T6 sequence: T1 sequence with K192R, R219W

For test [29], the target named is ALX1 (Homo sapiens, UniProt Q15699 118-204).
Sequence of ALX1 (Homo sapiens, UniProt Q15699 118-204) (Q15699 118-204): as the sequence (Q15699 118-204 L144V) above, with V27L counted along it
Test [30] has as its target ALX3 (Homo sapiens, UniProt O95076 139-225, N203S).
For test [31], the target named is VAX1 (Homo sapiens, UniProt Q5SQQ9 86-172, K157R).
Sequence of VAX1 (Homo sapiens, UniProt Q5SQQ9 86-172, K157R) (Q5SQQ9 86-172 K157R): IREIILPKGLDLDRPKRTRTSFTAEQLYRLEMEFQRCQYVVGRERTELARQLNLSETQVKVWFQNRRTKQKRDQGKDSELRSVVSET

Numbering of substitutions follows the chain as printed.

Sequence of HESX1 (Homo sapiens, UniProt Q9UBX0 95-180, P111T) (Q9UBX0 95-180 P111T): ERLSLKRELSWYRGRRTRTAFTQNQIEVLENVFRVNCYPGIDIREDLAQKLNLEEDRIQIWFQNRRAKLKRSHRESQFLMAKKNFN
Sequence of PRRX1 (Homo sapiens, UniProt P54821 80-166) (P54821 80-166): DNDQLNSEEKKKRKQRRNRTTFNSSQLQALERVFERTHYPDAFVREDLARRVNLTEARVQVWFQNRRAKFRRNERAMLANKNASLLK
Sequence of HESX1 (Homo sapiens, UniProt Q9UBX0 95-180, R165K) (Q9UBX0 95-180 R165K): as the sequence (Q9UBX0 95-180 P111T) above, with T17P, R71K counted along it
Sequence of HESX1 (Homo sapiens, UniProt Q9UBX0 95-180) (Q9UBX0 95-180): as the sequence (Q9UBX0 95-180 P111T) above, with T17P counted along it
Sequence of VAX1 (Homo sapiens, UniProt Q5SQQ9 86-172, T142I) (Q5SQQ9 86-172 T142I): as the sequence (Q5SQQ9 86-172 K157R) above, with T57I, R72K counted along it
Sequence of ALX4 (Homo sapiens, UniProt Q9H161 200-286) (Q9H161 200-286): as the sequence (Q9H161 200-286 Q225E) above, with E26Q counted along it
Sequence of SHOX (Homo sapiens, UniProt O15266 103-189) (O15266 103-189): as the sequence (O15266 103-189 R173C) above, with C71R counted along it
Sequence of ALX3 (Homo sapiens, UniProt O95076 139-225, N203S) (O95076 139-225 N203S): as the sequence (O95076 139-225 N203Q) above, with Q65S counted along it
Sequence of ALX3 (Homo sapiens, UniProt O95076 139-225) (O95076 139-225): as the sequence (O95076 139-225 N203Q) above, with Q65N counted along it
Sequence of VAX1 (Homo sapiens, UniProt Q5SQQ9 86-172) (Q5SQQ9 86-172): as the sequence (Q5SQQ9 86-172 K157R) above, with R72K counted along it
Sequence of PRRX1 (Homo sapiens, UniProt P54821 80-166, F113S) (P54821 80-166 F113S): as the sequence (P54821 80-166) above, with F34S counted along it
Sequence of PROP1 (Homo sapiens, UniProt O75360 56-141) (O75360 56-141): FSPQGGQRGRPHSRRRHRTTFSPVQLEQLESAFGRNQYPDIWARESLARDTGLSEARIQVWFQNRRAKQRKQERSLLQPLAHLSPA
Sequence of HOXB9 (P17482 171-250 T197M): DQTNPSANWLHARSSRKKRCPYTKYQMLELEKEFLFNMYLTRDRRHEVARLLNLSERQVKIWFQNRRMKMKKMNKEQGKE
Sequence of HOXB4 (Homo sapiens, UniProt P17483 148-234) (P17483 148-234): as the sequence (P17483 148-234 V174I) above, with I27V counted along it

As to ACTATAGA, the binding signal with HESX1 [1] is 7.13 upbm affinity estimate (log intensity, higher = more binding, comparable within an allelic series); with HESX1 [2], 7.13 upbm affinity estimate (log intensity, higher = more binding, comparable within an allelic series); with HESX1 [3], 7.02 upbm affinity estimate (log intensity, higher = more binding, comparable within an allelic series).

As for AACAATAC, the binding signal in the test with HESX1 [1] was 7.27 upbm affinity estimate (log intensity, higher = more binding, comparable within an allelic series); in the test with HESX1 [2], 7.3 upbm affinity estimate (log intensity, higher = more binding, comparable within an allelic series); with HESX1 [3], 7.19 upbm affinity estimate (log intensity, higher = more binding, comparable within an allelic series); in the test with PRRX1 [4], 10.9 upbm affinity estimate (log intensity, higher = more binding, comparable within an allelic series).

On to TAAATTAA, for which the binding signal in the test with HOXB4 [5] was 12.9 upbm affinity estimate (log intensity, higher = more binding, comparable within an allelic series); in the test with SHOX [6] it was 11.8 upbm affinity estimate (log intensity, higher = more binding, comparable within an allelic series); with HOXB9, 9.99 upbm affinity estimate (log intensity, higher = more binding, comparable within an allelic series); with ALX4 [7], 13.9 upbm affinity estimate (log intensity, higher = more binding, comparable within an allelic series); with PAX4 [8] it was 11.8 upbm affinity estimate (log intensity, higher = more binding, comparable within an allelic series); with PRRX1 [9] it was 11.2 upbm affinity estimate (log intensity, higher = more binding, comparable within an allelic series). Further, the binding signal is 12.3 upbm affinity estimate (log intensity, higher = more binding, comparable within an allelic series) with PAX4 [10]; 13.1 upbm affinity estimate (log intensity, higher = more binding, comparable within an allelic series) with ALX4 [11]; 13.6 upbm affinity estimate (log intensity, higher = more binding, comparable within an allelic series) in the test with HOXB4 [12]; 11.8 upbm affinity estimate (log intensity, higher = more binding, comparable within an allelic series) in the test with ALX1 [13]; 8.53 upbm affinity estimate (log intensity, higher = more binding, comparable within an allelic series) with ALX3 [14]; 12 upbm affinity estimate (log intensity, higher = more binding, comparable within an allelic series) with PAX4 [15]. Besides, the binding signal is 9.24 upbm affinity estimate (log intensity, higher = more binding, comparable within an allelic series) with SHOX [16]; 11.5 upbm affinity estimate (log intensity, higher = more binding, comparable within an allelic series) with ALX1 [17]; 10.6 upbm affinity estimate (log intensity, higher = more binding, comparable within an allelic series) with PAX4 [18]; 12.4 upbm affinity estimate (log intensity, higher = more binding, comparable within an allelic series) in the test with ALX3 [19]; 11 upbm affinity estimate (log intensity, higher = more binding, comparable within an allelic series) with PAX4 [20]; 11.2 upbm affinity estimate (log intensity, higher = more binding, comparable within an allelic series) with PROP1 [21]. The binding signal with PROP1 [22] was 11 upbm affinity estimate (log intensity, higher = more binding, comparable within an allelic series); with VAX1 [23] it was 12.6 upbm affinity estimate (log intensity, higher = more binding, comparable within an allelic series); with ALX3 [24] it was 10.4 upbm affinity estimate (log intensity, higher = more binding, comparable within an allelic series); with HESX1 [3] it was 10.1 upbm affinity estimate (log intensity, higher = more binding, comparable within an allelic series); in the test with ALX3 [25] it was 9.89 upbm affinity estimate (log intensity, higher = more binding, comparable within an allelic series); with PROP1 [26] it was 7.74 upbm affinity estimate (log intensity, higher = more binding, comparable within an allelic series). The binding signal with VAX1 [27] was 12.4 upbm affinity estimate (log intensity, higher = more binding, comparable within an allelic series); with PAX4 [28], 11 upbm affinity estimate (log intensity, higher = more binding, comparable within an allelic series); in the test with ALX1 [29], 12.4 upbm affinity estimate (log intensity, higher = more binding, comparable within an allelic series); with ALX3 [30], 8.68 upbm affinity estimate (log intensity, higher = more binding, comparable within an allelic series); with PRRX1 [4], 13.4 upbm affinity estimate (log intensity, higher = more binding, comparable within an allelic series); with VAX1 [31] it was 12.4 upbm affinity estimate (log intensity, higher = more binding, comparable within an allelic series).

The record behind these values is paper PMC11006913.
